Measured values published in PubChem BioAssay AID1159580 (chemical genetic matrix, 2015).
Hit rate of the full screen: of about 5,500 compounds, about 2,000 (36%) were called active. Not shown: some 18% with an inconclusive outcome. Rule as the data show it: active = normalized growth mostly below about 0.91 (no sharp cut-off); inconclusive = no clear call, values can overlap the other calls; inactive = mostly above about 0.92. This is one part of the list.

Test: chemical genetic growth profiling, strain panel (AID 1159580);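 also: tested at 20 µM; growth read once vehicle control cultures reached saturation at 30 °C; 1 = growth at the plate median or of vehicle wells; lower values mean less growth of the strain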
Conditions: growth OD

Measured: normalized growth

CC1=CC(=O)C(C(C)C)=CC1=O
inactive: S. cerevisiae deletion strains, locus YJR066W, strain TOR1, hits give low values 0.903 | S. cerevisiae deletion strains, locus YKL009W, strain mrt4, hits give low values 0.936 | S. cerevisiae deletion strains, locus YKL068W, hits give low values 0.961 | S. cerevisiae deletion strains, locus YKL085W, strain MDH1 (second series), hits give low values 0.965 | S. cerevisiae deletion strains, locus YKL085W, strain MDH1, hits give low values 0.965 | S. cerevisiae deletion strains, locus YKL160W, strain elf1, hits give low values 0.951 | S. cerevisiae deletion strains, locus YKL190W, strain CNB1, hits give low values 0.946 | S. cerevisiae deletion strains, locus YKR091W, strain srl3, hits give low values 0.999 | S. cerevisiae deletion strains, locus YLL001W, strain dnm1, hits give low values 1.01 | S. cerevisiae deletion strains, locus YLL041C, strain sdh2, hits give low values 0.95 | S. cerevisiae deletion strains, locus YLR039C, strain RIC1, hits give low values 0.691 | S. cerevisiae deletion strains, locus YLR058C, strain SHM2, hits give low values 0.946 | S. cerevisiae deletion strains, locus YLR102C, strain apc9, hits give low values 0.95 | S. cerevisiae deletion strains, locus YLR113W, strain HOG1, hits give low values 0.986 | S. cerevisiae deletion strains, locus YLR262C, strain YPT6, hits give low values 0.643 | S. cerevisiae deletion strains, locus YLR342W, strain FKS1, hits give low values 1.01 | S. cerevisiae deletion strains, locus YLR370C, strain arc18, hits give low values 1.01 | S. cerevisiae deletion strains, locus YLR384C, strain iki3, hits give low values 0.987 | S. cerevisiae deletion strains, locus YML016C, strain PPZ1, hits give low values 0.978 | S. cerevisiae deletion strains, locus YML124C, strain tub3, hits give low values 0.943 | S. cerevisiae deletion strains, locus YMR078C, strain ctf18, hits give low values 0.912 | S. cerevisiae deletion strains, locus YMR231W, strain pep5, hits give low values 1.01 | S. cerevisiae deletion strains, locus YNL067W, strain RPL9B, hits give low values 0.925 | S. cerevisiae deletion strains, locus YNL183C, strain NPR1, hits give low values 0.892 | S. cerevisiae deletion strains, locus YNL209W, strain ssb2, hits give low values 1 | S. cerevisiae deletion strains, locus YNL250W, strain rad50, hits give low values 0.972 | S. cerevisiae deletion strains, locus YNR049C, strain mso1, hits give low values 0.986 | S. cerevisiae deletion strains, locus YNR052C, strain pop2, hits give low values 0.922 | S. cerevisiae deletion strains, locus YOL012C, strain htz1 0.626 | S. cerevisiae deletion strains, locus YOR061W, strain CKA2, hits give low values 0.98 | S. cerevisiae deletion strains, locus YOR069W, strain VPS5, hits give low values 0.961 | S. cerevisiae deletion strains, locus YOR070C, strain gyp1, hits give low values 0.976 | S. cerevisiae deletion strains, locus YOR080W, strain dia2, hits give low values 0.999 | S. cerevisiae deletion strains, locus YOR083W, strain WHI5, hits give low values 0.904 | S. cerevisiae deletion strains, locus YOR136W, strain idh2, hits give low values 0.924 | S. cerevisiae deletion strains, locus YOR231W, strain MKK1, hits give low values 0.967 | S. cerevisiae deletion strains, locus YOR265W, strain rbl2, hits give low values 0.997 | S. cerevisiae deletion strains, locus YOR270C, strain vph1, hits give low values 0.777 | S. cerevisiae deletion strains, locus YOR316C, strain cot1, hits give low values 0.949 | S. cerevisiae deletion strains, locus YPL078C, strain atp4, hits give low values 0.912 | S. cerevisiae deletion strains, locus YPL106C, strain sse1, hits give low values 0.923 | S. cerevisiae deletion strains, locus YPL256C, strain CLN2, hits give low values 0.964 | S. cerevisiae deletion strains, locus YPR119W, strain clb2, hits give low values 0.938 | S. cerevisiae deletion strains, locus YPR141C, strain kar3, hits give low values 0.941
active: S. cerevisiae deletion strains, locus YKR001C, strain vps1, hits give low values 0.727 | S. cerevisiae deletion strains, locus YKR026C, strain gcn3, hits give low values 0.903 | S. cerevisiae deletion strains, locus YLL026W, hits give low values 0.838 | S. cerevisiae deletion strains, locus YLR027C, strain aat2, hits give low values 0.638 | S. cerevisiae deletion strains, locus YLR221C, strain rsa3, hits give low values 0.355 | S. cerevisiae deletion strains, locus YLR258W, strain gsy2, hits give low values 0.902 | S. cerevisiae deletion strains, locus YLR262C, strain YPT6 (second series), hits give low values 0.724 | S. cerevisiae deletion strains, locus YLR268W, strain sec22, hits give low values 0.764 | S. cerevisiae deletion strains, locus YLR320W, strain mms22, hits give low values 0.721 | S. cerevisiae deletion strains, locus YLR330W, strain CHS5, hits give low values 0.648 | S. cerevisiae deletion strains, locus YLR342W, strain FKS1 (second series), hits give low values 0.749 | S. cerevisiae deletion strains, locus YLR357W, strain rsc2, hits give low values 0.632 | S. cerevisiae deletion strains, locus YLR371W, strain rom2, hits give low values 0.715 | S. cerevisiae deletion strains, locus YLR418C, strain cdc73, hits give low values 0.54 | S. cerevisiae deletion strains, locus YML032C, strain rad52, hits give low values 0.89 | S. cerevisiae deletion strains, locus YML120C, strain ndi1, hits give low values 0.13 | S. cerevisiae deletion strains, locus YMR058W, strain fet3, hits give low values 0.759 | S. cerevisiae deletion strains, locus YMR125W, strain sto1, hits give low values 0.397 | S. cerevisiae deletion strains, locus YMR129W, hits give low values 0.839 | S. cerevisiae deletion strains, locus YMR205C, strain PFK2, hits give low values 0.868 | S. cerevisiae deletion strains, locus YMR223W, strain ubp8, hits give low values 0.847 | S. cerevisiae deletion strains, locus YMR307W, strain GAS1, hits give low values 0.49 | S. cerevisiae deletion strains, locus YNL071W, strain lat1, hits give low values 0.274 | S. cerevisiae deletion strains, locus YNL233W, strain BNI4, hits give low values 0.657 | S. cerevisiae deletion strains, locus YNL248C, strain rpa49, hits give low values 0.409 | S. cerevisiae deletion strains, locus YNL271C, strain bni1, hits give low values 0.917 | S. cerevisiae deletion strains, locus YNL298W, strain CLA4, hits give low values 0.899 | S. cerevisiae deletion strains, locus YNL307C, strain MCK1, hits give low values 0.589 | S. cerevisiae deletion strains, locus YNL322C, strain KRE1 (second series), hits give low values 0.876 | S. cerevisiae deletion strains, locus YOL147C, strain pex11, hits give low values 0.872 | S. cerevisiae deletion strains, locus YOR001W, strain rrp6, hits give low values 0.664 | S. cerevisiae deletion strains, locus YOR106W, strain vam3, hits give low values 0.72 | S. cerevisiae deletion strains, locus YOR144C, strain elg1, hits give low values 0.916 | S. cerevisiae deletion strains, locus YOR184W, strain ser1, hits give low values 0.686 | S. cerevisiae deletion strains, locus YOR290C, strain snf2, hits give low values 0.844 | S. cerevisiae deletion strains, locus YPL051W, strain arl3, hits give low values 0.886 | S. cerevisiae deletion strains, locus YPL240C, strain hsp82, hits give low values 0.837 | S. cerevisiae deletion strains, locus YPL241C, strain CIN2, hits give low values 0.925 | S. cerevisiae deletion strains, locus YPR163C, strain tif3, hits give low values 0.725 | S. cerevisiae deletion strains, locus YPR167C, strain met16, hits give low values 0.916 | S. cerevisiae deletion strains, strain wtn01, hits give low values 0.797 | S. cerevisiae strains, strain wild type, hits give low values 0.579
